Screens deposited in PubChem by National Center for Advancing Translational Sciences (NCATS).
PI4K2A inh: qHTS for small molecular inhibitors of PI4K2A. Phosphatidylinositol 4-kinase type 2-alpha (Homo sapiens), Q9BTU6. purified PI4K2A, ADP-Glo luminescence, 1 h; active compounds read low. activity change, negative = inhibition, % at 76.9 µM. 0.13% of 420,000 active. AID 1346378, 2018; in the data active = activity change below about -50%; inconclusive = mostly about -30% to -49%
Target sequence (Q9BTU6 whole entry, looked up): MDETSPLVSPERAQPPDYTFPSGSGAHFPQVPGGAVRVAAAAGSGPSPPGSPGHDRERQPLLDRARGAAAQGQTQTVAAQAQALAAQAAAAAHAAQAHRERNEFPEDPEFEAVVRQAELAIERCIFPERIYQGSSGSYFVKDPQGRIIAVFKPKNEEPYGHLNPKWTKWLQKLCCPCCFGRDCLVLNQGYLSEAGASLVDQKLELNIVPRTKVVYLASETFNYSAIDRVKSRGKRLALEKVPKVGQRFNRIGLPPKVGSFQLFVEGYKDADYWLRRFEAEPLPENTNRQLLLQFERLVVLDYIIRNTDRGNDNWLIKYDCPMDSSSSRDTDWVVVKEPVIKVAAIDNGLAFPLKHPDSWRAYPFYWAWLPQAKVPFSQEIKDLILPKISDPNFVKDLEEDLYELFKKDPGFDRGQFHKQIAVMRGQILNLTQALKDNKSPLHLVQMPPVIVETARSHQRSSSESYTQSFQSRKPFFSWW
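Compounds are screened against recombinant PI4K2A using PI as substrate and ATP, the latter dispensed at 300 microM. Reactions run one hour at ambient temperature before ADP-Glo detection; full inhibition defined by wells lacking enzyme.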
USP1 inh: Inhibitors of USP1/UAF1: Primary Screen; Ubiquitin carboxyl-terminal hydrolase 1 (Homo sapiens), O94782; AID 743255, 2014; Potency, µM (titrated, usually from 57.1 µM), usual class: inhibitors; recombinant USP1/UAF1, Ub-Rhodamine cleavage fluorescence; 0.23% of 390,000 active; note: nearly all actives have a fitted effect of over 60% in size
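1 nM enzyme complex + cpd, 15 min RT; start with Ub-Rho 150nM final; kinetic fluorescence ex 480/em 540, 6 reads q60 s. Buffer 50mM HEPES pH 7.8, 0.5mM EDTA, 0.1 mg/ml BSA, 1mM TCEP, 0.01% Tween-20.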
PGK inhibitor: qHTS Assay to Find Inhibitors of Phosphoglycerate Kinase. Phosphoglycerate kinase, glycosomal (Trypanosoma brucei brucei), P07378. Potency, µM (doses to about 57.5 µM), usual class: inhibitors. PGK/GAPDH coupled, Kinase-Glo luminescence, 60 min. 0.043% of 380,000 active; note: nearly all actives have a fitted effect of over 60% in size
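Recombinant glycosomal PGK reaction used 1,3-bisphosphoglycerate generated in-well by GAPDH (100nM final) in 100mM TEA pH 7.6, 5mM MgCl2, 0.01% Tween-20. After 60 minutes at room temperature, ATP was read by Kinase-Glo Plus luminescence end-point.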
GLS inhibitor: qHTS for Inhibitors of Glutaminase (GLS); Glutaminase kidney isoform, mitochondrial (Homo sapiens), O94925; GLS enzymatic activity, qHTS titration; Potency, µM (top dose mostly 45.5 µM), hits mostly inhibitors; 0.21% of 410,000 active
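Enzyme dispensed in phosphate buffer (45 mM, pH 8.2, 0.02% Tween-20), compounds pinned in, then 1 mM L-glutamine solution and the glutamate oxidase–HRP–Amplex Red mix added; fluorescence read immediately and again after 30 min at room temperature.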
Of the large screens only hits and unclear results are named; the others gave an inactive call; ! = not confirmed by another sample. Sampled rows, rich in hits. Any-hit rate of the full collection: about 0.53%. Unless noted, calls come from the whole dose curve; as a rule, active = well fitted curve in the direction sought with a large enough effect; inconclusive = small, poorly fitted or top-dose-only effect, or another doubt; inactive = no such curve, though single readings can be large; an effect the other way counts as inactive or inconclusive.

O=C(CN1C(=O)/C(=C/c2ccco2)SC1=S)Nc1ccc(C(=O)O)c(O)c1	USP1 inh inconclusive, PGK inhibitor 28.2µM, GLS inhibitor 22.4µM
N#CC1=C2SCN(C3CCCCC3)CN2C(=O)CC1c1c(F)cccc1Cl (stereo unspecified)	USP1 inh 32µM
NNC(=O)c1oc2nc(-c3ccco3)cc(-c3ccco3)c2c1N	PI4K2A inh -57.1, GLS inhibitor inconclusive
OC(c1ccccc1)(c1ccccc1)C1CCN(CCCNc2ccc(C(F)(F)F)cc2)CC1	none (no result: USP1 inh, PGK inhibitor, GLS inhibitor)
CCCCCC[C@@H](CCC)C(=O)O	none (no result: USP1 inh, PGK inhibitor)
CCOc1ccccc1C(=O)Nc1c(C(=O)Nc2ccc(F)cc2)oc2ccccc12	USP1 inh inconclusive
CCc1ccc(S(=O)(=O)/N=C2/C=C(Sc3ncn[nH]3)C(=O)c3ccccc32)cc1	PI4K2A inh -56.3, USP1 inh 1.78µM, PGK inhibitor inconclusive
O=C(Nc1nc2ccccc2s1)c1cccc(S(=O)(=O)N2CCc3ccccc32)c1	none
CCCC[C@@H](CCCc1ccc(F)cc1)CCC(=O)N(c1ccccc1)c1ccccc1	none (no result: USP1 inh, PGK inhibitor, GLS inhibitor)
CCOC(=O)N1CCN(c2cc(NCCC(=O)O)c3c4c(onc24)-c2ccccc2C3=O)CC1	PI4K2A inh -57, USP1 inh 14µM, PGK inhibitor inconclusive, GLS inhibitor 18µM
C=C(C)C(=O)Nc1cccc(C2=NOC3(C2)C[C@@H](C(N)=O)N(C(=O)c2cc([N+](=O)[O-])cc([N+](=O)[O-])c2)C3)c1 (stereo partly specified)	PGK inhibitor 17.8µM
CC(C(=O)Nc1ccc(C(=O)O)c(O)c1)N1C(=O)/C(=C\c2ccco2)SC1=S (stereo unspecified)	USP1 inh inconclusive, PGK inhibitor inconclusive, GLS inhibitor 17.8µM
Cc1ccc(-c2nc3n(n2)Cc2ccccc2-3)cc1	PI4K2A inh inconclusive
Cc1nc2n(c(=O)c1CCN1CCC(c3noc4cc(F)ccc34)CC1)CCC[C@H]2O	none (no result: USP1 inh, PGK inhibitor, GLS inhibitor)
Cc1c(C)c2c(c(C)c1OC(=O)CCC(=O)OCCO)CC[C@@](C)(CCC[C@H](C)CCC[C@H](C)CCCC(C)C)O2	none (no result: USP1 inh, PGK inhibitor, GLS inhibitor)
CC(C)CCN1C(=O)CC(NNC(=O)c2ccc(S(=O)(=O)N3CCCC3)cc2)C1=O (stereo unspecified)	none
CCCCC(O)/C=C(C)/C=C/C=C/C(=O)N1CCCC1=O (stereo unspecified)	none (no result: USP1 inh, PGK inhibitor, GLS inhibitor)
O=C(CSc1nccn1-c1ccc(F)cc1)Nc1ccc(OC(F)(F)F)cc1	none
CCc1ccc(S(=O)(=O)/N=C2\C=C(Nc3cccc(C(=O)O)c3)C(=O)c3ccccc32)cc1	PI4K2A inh inconclusive, USP1 inh 5.62µM, GLS inhibitor inconclusive
O=C(COC(=O)c1ccc(S(=O)(=O)NCc2ccco2)cc1)Nc1ccc(Cl)cn1	PI4K2A inh -52
N#C/C(=C1/SC[C@@H](c2ccc(Cl)cc2Cl)S1)n1ccnc1	none (no result: USP1 inh, PGK inhibitor)
CC(=O)c1ccc(N=Nc2ccc(C)cc2)cc1	none
O=C(O)c1ccc2nc(-c3ccccc3)sc2c1	PI4K2A inh -52
CCOC(=O)Cc1csc(NC(=O)c2ccoc2C)n1	PI4K2A inh -50.2
O=C(N=Nc1c(O)[nH]c2ccccc12)c1cc(NS(=O)(=O)c2cccs2)cc(NS(=O)(=O)c2cccs2)c1	PI4K2A inh -51.1
CCOC(=O)c1sc(=NC(=O)c2ccc(F)cc2)n(C)c1C	none
CCn1c(C)nc2cc(-c3nc4n(n3)Cc3ccccc3-4)ccc21	PI4K2A inh -69, USP1 inh inconclusive, PGK inhibitor inconclusive
Cc1oc2c(c1C(=O)c1ccccc1)C(=O)C(=O)c1ccccc1-2	PI4K2A inh -64, USP1 inh 13µM
O=C(OC12CCCN(C1)/C(=C/c1ccccc1)C2)c1ccc(Cl)cc1 (stereo unspecified)	none (no result: USP1 inh, PGK inhibitor, GLS inhibitor)
CCC(C)n1ncn(-c2ccc(N3CCN(c4ccc(OC[C@H]5CO[C@](Cn6cncn6)(c6ccc(Cl)cc6Cl)O5)cc4)CC3)cc2)c1=O (stereo partly specified)	none (no result: USP1 inh, PGK inhibitor, GLS inhibitor)
CCOC(=O)Cc1csc(NC(=O)c2cccs2)n1	PI4K2A inh -83.8
CC(CS(=O)(=O)c1ccc2c(c1)NC(=O)CS2)C(=O)NCc1ccccc1Cl (stereo unspecified)	PGK inhibitor 7.9µM, GLS inhibitor 11µM
CC(C)n1cc(/C=C/c2cc[n+](C)cc2)c2ccccc21	USP1 inh 32µM
CC1CCN(S(=O)(=O)c2ccc(NC(=O)C3CCCCC3C(=O)O)cc2)CC1 (stereo unspecified)	GLS inhibitor 11.2µM
C=C(C)C(=O)Nc1cccc(C2=NOC3(C2)C[C@@H](C(N)=O)N(C(=O)c2ccc(OC)cc2)C3)c1 (stereo partly specified)	PI4K2A inh inconclusive, PGK inhibitor 2µM, GLS inhibitor inconclusive
CCOc1ccc2noc3c2c1C(=O)c1ccccc1-3	none
COc1cc(N=c2c([N+](=O)[O-])nn(-c3ccc4c(c3)OCCO4)n2O)cc(OC)c1	none
O=C1c2ccccc2-c2nnc(-c3ccc(F)cc3)cc21	none
O=c1[nH]c(Nc2ccccc2)cc2ccccc12	PI4K2A inh inconclusive, USP1 inh 2.5µM
Cc1ccc(C2CC(=O)N3CN(Cc4ccco4)CSC3=C2C#N)cc1 (stereo unspecified)	none
COC(=O)CCC(=O)OC1(C)C(=O)C2=COC(c3ccc(OC)cc3)=CC2=C(Br)C1=O (stereo unspecified)	PI4K2A inh inconclusive, USP1 inh inconclusive, PGK inhibitor 15.8µM, GLS inhibitor inconclusive
Nc1cc2sc(-c3ccc(C(=O)O)cc3)nc2cc1Cl	PI4K2A inh -76, PGK inhibitor inconclusive
CCNc1cccc2c1C(=O)N(C)C2=O	USP1 inh 16µM (no result: PGK inhibitor)
O=C(O)[C@H](O)c1ccccc1	none (no result: USP1 inh, PGK inhibitor, GLS inhibitor)
O=C1C=CC(=O)c2c(O)c(CO)c(CO)c(O)c21	PI4K2A inh -53, USP1 inh 14µM, PGK inhibitor 8.9µM, GLS inhibitor 3.5µM
COc1cc2cc(Oc3ccc4ccc(=O)oc4c3)c(=O)oc2cc1OC1OC(COC(=O)CC(C)(O)CC(=O)O)C(O)C(O)C1O (stereo unspecified)	GLS inhibitor inconclusive
CN1CC[C@H](c2c(O)cc(O)c3c(=O)cc(-c4ccccc4Cl)oc23)[C@@H](O)C1	none (no result: PI4K2A inh, USP1 inh, PGK inhibitor)
O=C(Oc1ccc(-c2cnc3ccccc3n2)cc1)c1ccco1	PI4K2A inh -77, PGK inhibitor inconclusive
Cc1cccc2sc(NNC(=O)c3cc(=O)c4ccccc4o3)nc12	USP1 inh inconclusive
CCCCNS(=O)(=O)CC1NCc2cc(F)ccc21 (stereo unspecified)	none (no result: USP1 inh, PGK inhibitor, GLS inhibitor)
C=Cc1c(C)/c2[n-]/c1=C\c1[n-]c(c(CC)c1C)/C=c1\[n-]c3c(c1C)C(=O)C(C(=O)[O-])C=3c1[n-]c(c(C)c1CCC(=O)[O-])\C=2.[Cu].[Na+].[Na+] (stereo unspecified)	none (no result: PI4K2A inh, USP1 inh, PGK inhibitor)
CC/C=C(\C(=O)N[C@H]1C(=O)N2C(C(=O)OCOC(=O)C(C)(C)C)=C(COC(N)=O)CS[C@H]12)c1csc(N)n1	none (no result: PI4K2A inh, USP1 inh, PGK inhibitor)
O=c1c2ccccc2cnn1-c1nc2ccccc2[nH]1	PI4K2A inh -72.8, PGK inhibitor 10µM
Cc1oc2c(c1C(=O)O)C(=O)c1ccccc1C2=O	USP1 inh 28µM
OCC(O)COc1ccc(Cl)cc1 (stereo unspecified)	none (no result: PI4K2A inh, USP1 inh, PGK inhibitor)
